Results filed as inconclusive are left out. A call without a number means that no potency is given here. The source made the active and inactive calls. Unless noted, calls follow the shape of the dose curve; as a rule, active = well fitted curve in the direction sought with a large enough effect in the repeat runs; inconclusive = weak or mixed curves; inactive = no such curve, though single readings can be large; an effect the other way counts as inactive or inconclusive.
How the values were obtained:
[1] = molecular target: Thyrotropin-releasing hormone receptor (Homo sapiens) (UniProt P34981); test: qHTS assay to identify small molecule agonists of the thyrotropin-releasing hormone receptor (TRHR) signaling pathway (AID 1346891; calls by dose curve; also: potency is read from the fitted curve at half-maximal effect); details: TRHR-HEK293 calcium fluorescence, agonist mode; series mostly up to 57.6 µM
In short: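 HEK293 cells expressing TRHR plated 18 h at 37 C/5% CO2, calcium dye-loaded 2 h at 37 C, then compound added (agonist mode); kinetic calcium fluorescence read 3 min at 1 s intervals; 15 concentrations in triplicate.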

[2] = Human pregnane X receptor (PXR) small molecule agonists, qHTS cell viability counter screen (AID 1346977); details: PXR-Luc HepG2 viability, CellTiter-Fluor, 24 h; series mostly up to 92.4 µM; also: nearly all actives have a fitted effect of over 50% in size; also: potency is read from the fitted curve at half-maximal effect
In short: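 PXR-Luc HepG2 cells (2,000/well, 5% charcoal-stripped FBS) preincubated 5 hr, then exposed to compounds 24 hr at 37 C. Viability read in the same wells by CellTiter-Fluor fluorescence, reagent added at 23 hr, 1 hr incubation.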

[3] = Caspase-3/7 induction in HepG2 cells by small molecules, qHTS assay (AID 1346978); details: HepG2 caspase-3/7 activation, Caspase-Glo luminescence, 17 h; series mostly up to 92.4 µM; also: nearly all actives have a fitted effect of over 15% in size
In short: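 Caspase-3/7 induction was measured by Caspase-Glo 3/7 luminescence (30 min, room temperature) after a 17 hr compound exposure of wild-type HepG2 cells seeded at 2,000 per well and pre-incubated 5 hr.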

[4] = Caspase-3/7 induction in CHO-K1 cells by small molecules, qHTS assay (AID 1346980); details: CHO-K1 caspase-3/7 induction, Caspase-Glo luminescence, 17 h; series mostly up to 92.4 µM; also: nearly all actives have a fitted effect of over 15% in size
In short: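 Luminescent Caspase-Glo 3/7 read (30min, room temperature) quantified apoptosis induction. Cells were wild-type CHO-K1, treated with compound for 17hr at 37 C and 5% CO2.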

[5] = Caspase-3/7 induction in HepG2 cells by small molecules, qHTS cell viability counter screen (AID 1346981); details: CellTiter-Fluor fluorescence, 17 h; series mostly up to 92.4 µM; also: nearly all actives have a fitted effect of over 30% in size
In short: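 In this quantitative HTS counter screen, compounds delivered in DMSO were left on unmodified HepG2 cells for 16 hr at 37 C. Viability was then determined fluorometrically with CellTiter-Fluor, in parallel with caspase-3/7 induction in the same wells.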

[6] = molecular target: Nuclear receptor subfamily 1 group I member 2 (Homo sapiens) (UniProt O75469); test: Human pregnane X receptor (PXR) small molecule agonists, qHTS assay (AID 1346982); details: PXR-Luc HepG2, CYP3A4 luciferase reporter, 24 h; series mostly up to 92.4 µM; also: nearly all actives have a fitted effect of over 35% in size; also: potency is read from the fitted curve at half-maximal effect
In short: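 Reporter HepG2 cells expressing PXR-Luc are cultured in charcoal-stripped FBS (5%), treated with compounds for 24 hr at 37 C, and assayed by ONE-Glo luminescence after 30 min at room temperature.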

[7] = Caspase-3/7 induction in CHO-K1 cells by small molecules, qHTS cell viability counter screen (AID 1346979); details: CellTiter-Fluor fluorescence, 17 h; series mostly up to 92.4 µM; also: nearly all actives have a fitted effect of over 35% in size; also: potency is read from the fitted curve at half-maximal effect
In short: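 Wild-type CHO-K1 cells (1,500/well) treated with compound after 5 h plating; after 16 h at 37C, viability read as CellTiter-Fluor fluorescence following 1 h reagent incubation, in the same wells as the caspase read.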

[8] = molecular target: Nuclear receptor subfamily 1 group I member 2 (Homo sapiens) (UniProt O75469); test: Human pregnane X receptor (PXR) activation by small molecules, qHTS assay (AID 1346985); details: DPX-2 HepG2 CYP3A4-luciferase, 24 h; series mostly up to 38.3 µM; also: nearly all actives have a fitted effect of over 40% in size; also: potency is read from the fitted curve at half-maximal effect
In short: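 DPX-2 cells (HepG2 co-transfected with a PXR response element and a CYP3A4-promoter luciferase construct) were seeded at 2,000 per well, rested 5 hr at 37C, then exposed to DMSO-dissolved compounds for 24 hr. Activation was read as luciferase luminescence.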

[9] = molecular target: Nuclear receptor subfamily 1 group I member 2 (Rattus norvegicus) (UniProt Q9R1A7); test: Rat pregnane X receptor (rPXR) activation by small molecules, qHTS assay (AID 1346983); details: rPXR luciferase reporter cells, One-Glo luminescence, 24 h; max activation: hits give high values; also: nearly all actives have a fitted effect of over 20% in size
In short: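 Luminescent readout (One-Glo luciferase, 30 min room temperature) followed 24 hr compound treatment at 37 C of rPXR cells plated 2,000 per well and preincubated 5hr; qHTS format with compounds delivered in DMSO.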

Nuclear receptor subfamily 1 group I member 2 (Homo sapiens), sequence (O75469 whole entry, looked up): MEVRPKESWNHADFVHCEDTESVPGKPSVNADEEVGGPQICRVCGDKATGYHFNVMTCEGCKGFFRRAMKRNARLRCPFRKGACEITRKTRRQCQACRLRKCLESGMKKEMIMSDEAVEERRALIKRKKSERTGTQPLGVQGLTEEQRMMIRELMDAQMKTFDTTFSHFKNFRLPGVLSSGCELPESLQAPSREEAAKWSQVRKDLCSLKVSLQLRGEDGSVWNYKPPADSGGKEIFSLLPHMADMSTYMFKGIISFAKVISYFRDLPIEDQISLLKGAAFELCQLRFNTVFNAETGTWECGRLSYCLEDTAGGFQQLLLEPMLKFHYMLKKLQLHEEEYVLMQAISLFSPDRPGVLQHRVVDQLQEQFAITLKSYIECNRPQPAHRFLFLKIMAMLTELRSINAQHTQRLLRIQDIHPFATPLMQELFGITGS
Thyrotropin-releasing hormone receptor (Homo sapiens), sequence (P34981 whole entry, looked up): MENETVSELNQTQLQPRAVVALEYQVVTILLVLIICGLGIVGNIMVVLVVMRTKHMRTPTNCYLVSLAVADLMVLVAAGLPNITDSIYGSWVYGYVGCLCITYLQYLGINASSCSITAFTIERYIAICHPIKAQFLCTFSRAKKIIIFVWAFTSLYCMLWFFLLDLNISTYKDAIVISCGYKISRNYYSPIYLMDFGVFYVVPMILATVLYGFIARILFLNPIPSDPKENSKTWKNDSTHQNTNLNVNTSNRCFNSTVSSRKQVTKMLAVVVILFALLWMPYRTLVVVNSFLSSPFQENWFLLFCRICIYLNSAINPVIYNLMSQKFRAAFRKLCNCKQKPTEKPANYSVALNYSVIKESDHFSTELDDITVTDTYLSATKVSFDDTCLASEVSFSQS
Nuclear receptor subfamily 1 group I member 2 (Rattus norvegicus), sequence (Q9R1A7 whole entry, looked up): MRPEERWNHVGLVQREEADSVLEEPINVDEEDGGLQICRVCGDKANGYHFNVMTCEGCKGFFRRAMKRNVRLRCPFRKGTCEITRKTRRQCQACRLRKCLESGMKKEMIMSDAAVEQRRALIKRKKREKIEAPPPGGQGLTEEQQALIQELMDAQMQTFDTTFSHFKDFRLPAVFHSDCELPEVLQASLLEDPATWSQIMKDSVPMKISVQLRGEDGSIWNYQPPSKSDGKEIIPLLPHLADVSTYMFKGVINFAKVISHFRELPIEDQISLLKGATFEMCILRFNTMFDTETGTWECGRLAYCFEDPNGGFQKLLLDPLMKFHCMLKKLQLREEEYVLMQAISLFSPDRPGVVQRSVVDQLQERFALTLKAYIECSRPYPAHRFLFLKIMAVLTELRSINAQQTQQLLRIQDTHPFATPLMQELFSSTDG

Compound	Potency [1]	Potency [2]	Potency [3]	Potency [4]	Potency [5]	Potency [6]	Potency [7]	Potency [8]	max activation [9]
CS(=O)(=O)c1ccc(-c2cn3ccccc3n2)cc1	inactive	inactive	inactive	inactive	inactive	2.66 µM (active)	–	–	–
O=C1NC(=O)c2cc([N+](=O)[O-])ccc21	inactive	inactive	–	inactive	inactive	61.6 µM (active)	inactive	–	–
CN(C(=O)CN(CCO)CC(=O)N(C)C(C)(C)Cc1ccccc1)C(C)(C)Cc1ccccc1	inactive	inactive	inactive	inactive	–	–	–	8.91 µM (active)	–
CC(C)c1nc(CN(C)C(=O)N[C@H](C(=O)N[C@@H](Cc2ccccc2)C[C@H](O)[C@H](Cc2ccccc2)NC(=O)OCc2cncs2)C(C)C)cs1	inactive	9.44 µM (active)	–	inactive	–	5.96 µM (active)	23.7 µM (active)	–	–
O[C@@H]1CO[C@H]2[C@@H]1OC[C@@H]2O	inactive	inactive	inactive	inactive	inactive	inactive	–	inactive	-1.59% (inactive)
CC(=O)OCC[N+](C)(C)C	3.01 µM (active)	inactive	inactive	–	inactive	inactive	–	–	–
N#CCCN(CCO)CCO	inactive	inactive	inactive	inactive	inactive	inactive	–	–	–
C/C=C\C/C=C/CCCCCCCCOC(C)=O	inactive	inactive	inactive	inactive	–	61.1 µM (active)	–	–	–

Source: PubChem BioAssay (Tox21)
